The values below come from PubChem BioAssay (EPA / NIEHS).

Assay [1] can be described thus: STM_H9_NormalizedViability: Cytotoxicity Assessment at 120 hours in the Stemina devTOX quickPredict H9 human embryonic stem cell (hESC)-based Assay (AID 2283784). In short, it runs like this:
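Undifferentiated H9 hESCs kept pluripotent were exposed to compound, with media and chemical replaced every 24h. CellTiter-Fluor protease-substrate fluorescence was background-corrected and normalized per plate to the 0.1% DMSO vehicle; signal loss indicates reduced viability.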

Assay [2] deals with AR (gene 367) (UniProt P10275). The assay is described as follows: ACEA_AR_agonist_80hr: ACEA Biosciences xCELLigence Real-Time Cell Analysis on Androgen Receptor Agonism for Proliferation (AID 2283783).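 Further: hits increase impedance growth signal above DMSO baseline.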 Put shortly:
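Proliferation of 22Rv1 prostate cancer cells tracked by electrical impedance, endpoint taken at 80 hours after dosing. Eight-point 1:4 dilutions from 100 uM maximum final, duplicate; testosterone and MG132 as positive controls, assay media as negative.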

For assay [3], the target named is AR (gene 367) (UniProt P10275). In words: ACEA_AR_antagonist_80hr: ACEA Biosciences xCELLigence Real-Time Cell Analysis on Androgen Receptor Antagonism for Proliferation (AID 2283787).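 Further: 22Rv1 human prostate cancer cells with growth followed by electrical impedance; hits lower the impedance growth signal relative to DMSO.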 Put shortly: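 22Rv1 cells in assay medium, growth tracked by electrical impedance; compounds eight-point 1:4 dilutions from 100 uM final, duplicate plates. Endpoint at 80 h; loss of signal versus DMSO.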
Chain of AR (gene 367) (P10275 whole entry, looked up): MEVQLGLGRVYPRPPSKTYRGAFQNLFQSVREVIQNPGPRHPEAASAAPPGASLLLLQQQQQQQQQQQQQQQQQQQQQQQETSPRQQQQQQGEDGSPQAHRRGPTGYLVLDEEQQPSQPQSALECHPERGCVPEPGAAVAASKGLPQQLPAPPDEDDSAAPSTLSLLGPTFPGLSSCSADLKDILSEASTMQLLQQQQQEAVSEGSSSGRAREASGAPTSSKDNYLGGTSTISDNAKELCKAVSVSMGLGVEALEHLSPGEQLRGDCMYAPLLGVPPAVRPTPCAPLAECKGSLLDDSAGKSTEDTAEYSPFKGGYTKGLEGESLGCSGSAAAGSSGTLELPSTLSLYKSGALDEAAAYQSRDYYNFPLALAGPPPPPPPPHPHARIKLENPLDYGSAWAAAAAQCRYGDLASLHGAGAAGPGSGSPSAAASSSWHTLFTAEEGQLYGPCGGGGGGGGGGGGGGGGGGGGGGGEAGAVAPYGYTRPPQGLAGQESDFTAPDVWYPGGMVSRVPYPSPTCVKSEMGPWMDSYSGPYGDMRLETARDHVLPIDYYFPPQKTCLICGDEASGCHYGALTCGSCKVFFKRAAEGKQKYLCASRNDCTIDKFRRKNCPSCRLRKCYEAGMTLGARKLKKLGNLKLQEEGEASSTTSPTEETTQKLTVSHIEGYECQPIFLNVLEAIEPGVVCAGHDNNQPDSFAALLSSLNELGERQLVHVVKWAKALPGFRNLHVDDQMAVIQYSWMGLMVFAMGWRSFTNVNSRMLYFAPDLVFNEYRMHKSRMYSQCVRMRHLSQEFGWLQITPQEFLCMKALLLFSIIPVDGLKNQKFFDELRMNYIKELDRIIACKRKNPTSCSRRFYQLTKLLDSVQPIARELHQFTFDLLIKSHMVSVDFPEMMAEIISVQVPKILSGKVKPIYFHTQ

Assay [4] in a line: ATG_M_06_XSP1: Attagene TRANS-FACTORIAL Multi-Species (XSP1) HepG2 Assay for M06 Transcription Factor (Internal Marker) (AID 2283790). Put shortly:
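Transfected HepG2 multi-reporter system treated 24 h in the presence of 3 nM 6-alpha-fluorotestosterone. The M06 internal marker transcript was quantified by RT-PCR with capillary electrophoresis as a background control, and gain of signal was scored versus DMSO.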

A short description of assay [5]: ATG_M_61_XSP1: Attagene TRANS-FACTORIAL Multi-Species (XSP1) HepG2 Assay for M61 Transcription Factor (Internal Marker) (AID 2283797). As for the experimental part:
ATG_XSP1_multi-species_TRANS is a cell-based, multiplexed assay created by modifying the existing Attagene TRANS-FACTORIAL system to include a panel of nuclear receptors from some or all the following species: human (Homo sapiens), mouse (Mus musculus), frog (Xenopus laevis), zebrafish (Danio rerio), chicken (Gallus gallus), and turtle (Chrysemys picta). The ECOTOX-FACTORIAL format uses HepG2, a human liver cell line, with measurements taken at 24 hours after chemical dosing in a 24-well plate. Xsp1 included 3 nM 6-alpha-fluorotestosterone to partially stimulate the androgen receptor.ATG_M_61_XSP1 is one of 29 assay components measured or calculated from the ATG_XSP1_multi-species_TRANS assay. It is designed to make measurements of mRNA induction, a form of inducible reporter, as detected with fluorescence intensity signals by Reverse transcription polymerase chain reaction (RT-PCR) and Capillary electrophoresis technology.This assay endpoint, ATG_M_61_XSP1, was analyzed in the positive analysis fitting direction relative to DMSO as the negative control and baseline of activity. Using a type of inducible reporter, measures of mRNA for gain-of-signal activity can be used to understand the background control at the transcription factor-level as they relate to the gene. Furthermore, this assay endpoint can be referred to as a secondary readout, because this assay has produced multiple assay endpoints where this one serves a background control function. To generalize the intended target to other relatable targets, this assay endpoint is annotated to the background measurement intended target family, where the subfamily is internal marker.
(§1) Human liver HepG2 cells are transiently transfected with multiple reporter transcription units (MRTUs) in 6-well plates using FuGene 6 reagent (Roche; 3 ml FuGene/1 mg DNA). The MRTU constructs are regulated by a cis-regulating element (promoter). […] A major difference between the CIS and TRANS system is that in CIS activities of endogenous TFs are measured, whereas the TRANS assay evaluates changes in activities of exogenous, chimeric NR-Gal4 proteins. […] At the end of 24 hour incubation, total RNA was isolated using TriZol reagent (Invitrogen). The isolated RNA is then reverse-transcribed using oligo(dT) primer and Mo-MLV reverse transcriptase (Invitrogen) with DNAse I (Ambion) treatment for 30 min. […] The fragments were purified using Qiaquick PCR columns (Qiagen), analyzed on an ABI 3130xL genetic analyzer (Applied Biosystems) with peak positions identified by using a set of X-rhodamine (ROX)-labeled MapMarker1000 molecular weight standards (BioVentures). […]

For assay [6], the target named is frog Thyroid hormone Receptor alpha (TRa), thra-a (gene 397942) (UniProt P15204). In words: ATG_frTRa_XSP1: Attagene TRANS-FACTORIAL Multi-Species (XSP1) HepG2 Assay for frog Thyroid hormone Receptor alpha (TRa) (AID 2283804). In short, it runs like this:
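HepG2 cells transiently transfected with frog TRa-GAL4 chimeric reporter units, dosed 24 hr with 3 nM 6-alpha-fluorotestosterone present; reporter mRNA quantified by RT-PCR, fluorescent labelling and capillary electrophoresis, gain of signal versus DMSO.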

Assay [7] deals with turtle Thyroid Hormone Receptor, alpha (TRa), gene 101949057. In words: ATG_trTRa_XSP1: Attagene TRANS-FACTORIAL Multi-Species (XSP1) HepG2 Assay for turtle Thyroid Hormone Receptor, alpha (TRa) (AID 2283806). In short, it runs like this: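 HepG2 cells transiently transfected with GAL4-UAS reporter units and chimeric receptor-Gal4 constructs, with 3 nM 6-alpha-fluorotestosterone present. Reporter mRNA was quantified 24 h after dosing by RT-PCR, 6-FAM labelling and capillary electrophoresis; gain of signal versus DMSO.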

Assay [8] has as its target zebrafish Thyroid Hormone Receptor alpha (TRa), thraa (gene 30670) (UniProt Q98867). The assay is described as follows: ATG_zfTRa_XSP1: Attagene TRANS-FACTORIAL Multi-Species (XSP1) HepG2 Assay for zebrafish Thyroid Hormone Receptor alpha (TRa) (AID 2283807). In short, it runs like this: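 HepG2 cells transiently transfected with GAL4-UAS reporter units including a zebrafish TRa–Gal4 chimera, dosed 24 h with 3 nM 6-alpha-fluorotestosterone present. Reporter mRNA quantified by RT-PCR and capillary electrophoresis; gain versus DMSO.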

For assay [9], the target named is zebrafish Thyroid Hormone Receptor beta (TRb), thrb (gene 30607) (UniProt Q9PVE4). The assay is described as follows: ATG_zfTRb_XSP1: Attagene TRANS-FACTORIAL Multi-Species (XSP1) HepG2 Assay for zebrafish Thyroid Hormone Receptor beta (TRb) (AID 2283809). Put shortly: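 HepG2 cells transiently transfected with multiplexed GAL4-UAS reporter units expressing chimeric zebrafish TRb–Gal4. Dosed 24 h with 3 nM 6-alpha-fluorotestosterone present; reporter mRNA measured by RT-PCR, HpaI digestion and capillary electrophoresis; gain of signal versus DMSO.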
Chain of zebrafish Thyroid Hormone Receptor beta (TRb), thrb (gene 30607) (Q9PVE4 whole entry, looked up, the tested form may be a part): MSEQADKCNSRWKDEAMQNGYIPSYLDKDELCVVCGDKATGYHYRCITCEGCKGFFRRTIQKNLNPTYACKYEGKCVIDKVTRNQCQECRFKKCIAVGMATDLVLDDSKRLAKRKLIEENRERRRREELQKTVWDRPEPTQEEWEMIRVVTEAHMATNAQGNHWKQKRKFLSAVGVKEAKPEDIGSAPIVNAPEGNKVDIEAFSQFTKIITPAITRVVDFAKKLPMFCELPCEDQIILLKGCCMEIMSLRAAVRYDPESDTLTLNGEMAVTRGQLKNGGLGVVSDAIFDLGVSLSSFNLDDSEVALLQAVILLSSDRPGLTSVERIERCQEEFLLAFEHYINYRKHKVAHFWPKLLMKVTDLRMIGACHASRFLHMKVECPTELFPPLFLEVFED

The nature of assay [10]: ATG_XTT_Cytotoxicity_XSP1: Cytotoxicity Assessment in the Attagene TRANS-FACTORIAL Multi-Species (XSP1) HepG2 Assay (AID 2283810). As for the experimental part: ATG_XSP1_XTT_Cytotoxicity_multi-species is a cell-based, single-readout assay that uses HepG2, a human liver cell line, with measurements taken at 24 hours after chemical dosing in a 24-well plate. Xsp1 included 3 nM 6-alpha-fluorotestosterone to partially stimulate the androgen receptor.ATG_XTT_Cytotoxicity_XSP1 is an assay component measured from the ATG_XSP1_XTT_Cytotoxicity_multi-species assay. It is designed to make measurements of cell number, a form of viability reporter, as detected with fluorescence intensity signals by XTT cytotoxicity assay technology.This assay endpoint, ATG_XTT_Cytotoxicity_XSP1, was analyzed in the positive analysis fitting direction relative to DMSO as the negative control and baseline of activity. Using a type of viability reporter, loss-of-signal activity can be used to understand changes in the viability. Furthermore, this assay endpoint can be referred to as a primary readout, because the performed assay has only produced 1 assay endpoint. To generalize the intended target to other relatable targets, this assay endpoint is annotated to the cell cycle intended target family, where the subfamily is cytotoxicity.
as §1, with “(Invitrogen).” for “(Invitrogen). The isolated RNA is then reverse-transcribed using oligo(dT) primer and Mo-MLV reverse transcriptase (Invitrogen) with DNAse I (Ambion) treatment for 30 min.”

Records with an inconclusive call do not appear. Activity calls are given as the source filed them. How the source made its calls: active means hit-call score of the fitted dose curve at least 0.9, where 1 is the maximum; inconclusive means response in the unintended direction; inactive means score below 0.9.

By AC50 is commonly meant the midpoint of the concentration-response curve, whichever way the signal moves.

Chain of zebrafish Thyroid Hormone Receptor alpha (TRa), thraa (gene 30670) (Q98867 whole entry, looked up, the tested form may be a part): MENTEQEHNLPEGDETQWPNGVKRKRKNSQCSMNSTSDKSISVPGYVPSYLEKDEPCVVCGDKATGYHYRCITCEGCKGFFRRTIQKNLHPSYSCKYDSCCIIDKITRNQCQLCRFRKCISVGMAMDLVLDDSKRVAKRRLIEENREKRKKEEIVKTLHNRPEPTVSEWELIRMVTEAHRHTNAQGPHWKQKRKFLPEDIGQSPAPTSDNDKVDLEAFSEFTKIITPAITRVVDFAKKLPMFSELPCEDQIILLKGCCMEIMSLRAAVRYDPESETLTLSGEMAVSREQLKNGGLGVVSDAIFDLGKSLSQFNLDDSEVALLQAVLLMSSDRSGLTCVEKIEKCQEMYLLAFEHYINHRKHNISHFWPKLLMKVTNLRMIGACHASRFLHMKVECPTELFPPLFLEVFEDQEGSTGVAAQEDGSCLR
Chain of frog Thyroid hormone Receptor alpha (TRa), thra-a (gene 397942) (P15204 whole entry, looked up, the tested form may be a part): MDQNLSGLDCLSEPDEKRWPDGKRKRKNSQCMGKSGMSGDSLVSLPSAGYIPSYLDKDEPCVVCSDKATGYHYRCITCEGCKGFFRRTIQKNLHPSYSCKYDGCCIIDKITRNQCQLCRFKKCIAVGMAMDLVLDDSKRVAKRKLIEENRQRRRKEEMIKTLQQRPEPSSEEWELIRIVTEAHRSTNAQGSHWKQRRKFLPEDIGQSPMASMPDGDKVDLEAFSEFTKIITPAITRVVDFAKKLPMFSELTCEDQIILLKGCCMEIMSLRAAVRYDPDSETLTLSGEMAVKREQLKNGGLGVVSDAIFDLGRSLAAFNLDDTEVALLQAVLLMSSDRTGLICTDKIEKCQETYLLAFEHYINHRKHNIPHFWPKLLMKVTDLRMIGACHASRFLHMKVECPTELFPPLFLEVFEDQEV

Turning to `Cc1cn([C@H]2C[C@H](N=[N+]=[N-])[C@@H](CO)O2)c(=O)[nH]c1=O`, in assay [1], the result was inactive.

`NC(=O)c1nc(-c2cccc(-c3cc(F)ccc3OCC(F)(F)C(F)(F)F)c2)n[nH]1`: the result with AR (gene 367) [2] was inactive. Besides, the half-maximal activity concentration (AC50) in [1] was 0.683 µM (active); with AR (gene 367) [3] it was 18.4 µM (active).

With `C[C@]12CC[C@@H]3c4ccc(O)cc4CC[C@H]3[C@@H]1CCC2=O`, the compound was called inactive in assay [4], in [5], in assay [6], in assay [7], in [8] and in assay [9]. In addition, the call in [10] was inactive.

For the compound `CC/C(=C(/CC)c1ccc(O)cc1)c1ccc(O)cc1`, the call in assay [4], in assay [5], in assay [6], in [7], in assay [8] and in [9] was inactive. In addition, the result in assay [10] was inactive.

For the compound `Cc1cc(F)ccc1-c1cc(N2CC[C@@H](O)[C@H]2CO)ncc1N(C)C(=O)C(C)(C)c1cc(C(F)(F)F)cc(C(F)(F)F)c1`, the AC50 with AR (gene 367) [3] was 6.76 µM (active).

In the case of `CCCCCCCCOC(=O)c1cc(O)c(O)c(O)c1`, the AC50 in assay [1] was 2.44 µM (active).

With `OCCO`, the result (in assay [1]; with AR (gene 367) [3]) was inactive.

Regarding `O=C(O)c1ccccc1C(=O)OCc1ccccc1`, the compound was called inactive in the assay with AR (gene 367) [2] and in the assay with AR (gene 367) [3].

Take `COc1ccc2cc(S(=O)(=O)N[C@H](CC(=O)N[C@H](Cc3ccc(CN4[C@H](C)CCC[C@@H]4C)cc3)C(=O)N(C)C(C)C)c3ccc4c(c3)OCO4)ccc2c1`: the half-maximal activity concentration (AC50) in [1] was 18.9 µM (active).

Consider `COCC(C)OCC(C)OCC(C)O` (centres undefined), for which the compound was called inactive with AR (gene 367) [2] and with AR (gene 367) [3].

Regarding `O=c1c(-c2ccc(O)cc2)coc2cc(O)cc(O)c12`, in the assay with AR (gene 367) [2], the compound was called inactive. Also, the AC50 is 83.2 µM (active) in [1] and 65.1 µM (active) in the assay with AR (gene 367) [3].

Regarding `CC(C)(C)c1cc(/C=C2\SC(N)=NC2=O)cc(C(C)(C)C)c1O`, the result in assay [1] was inactive.

With `CCCCCCCCCC(=O)O`, the result in the assay with AR (gene 367) [3] was inactive.

As for `Oc1ccc2ccccc2c1`, the result with AR (gene 367) [2] and with AR (gene 367) [3] was inactive.
